According to PubChem BioAssay AID1851 (National Center for Advancing Translational Sciences (NCATS), 2009):
Values joined by “and” are separate entries in the source; they are usually repeats but may differ in a detail not shown here. Identical values can stand only once. Among all 16,000 compounds or so, about 4,000 (25%) were called active. Roughly 26% stayed inconclusive and do not appear here. The call rests on the fitted dose curve; in most records, active means well fitted curve in the direction sought with a large enough effect; inconclusive means small, poorly fitted or top-dose-only effect, or effect the other way; inactive means no such curve, though single readings can be large or run the other way. Only a sample is shown.

Each compound was assayed against Cytochrome P450 2C9 (Homo sapiens) (UniProt P11712) (assay: Cytochrome panel assay with activity outcomes). Details: recombinant CYP, pro-luciferin dealkylation, luminescence, p450-cyp2c9; series mostly up to 57.1 µM.
On the % scale 0 is the no-effect control and ±100 the full control effect.

Chain of Cytochrome P450 2C9 (Homo sapiens) (P11712 whole entry, looked up): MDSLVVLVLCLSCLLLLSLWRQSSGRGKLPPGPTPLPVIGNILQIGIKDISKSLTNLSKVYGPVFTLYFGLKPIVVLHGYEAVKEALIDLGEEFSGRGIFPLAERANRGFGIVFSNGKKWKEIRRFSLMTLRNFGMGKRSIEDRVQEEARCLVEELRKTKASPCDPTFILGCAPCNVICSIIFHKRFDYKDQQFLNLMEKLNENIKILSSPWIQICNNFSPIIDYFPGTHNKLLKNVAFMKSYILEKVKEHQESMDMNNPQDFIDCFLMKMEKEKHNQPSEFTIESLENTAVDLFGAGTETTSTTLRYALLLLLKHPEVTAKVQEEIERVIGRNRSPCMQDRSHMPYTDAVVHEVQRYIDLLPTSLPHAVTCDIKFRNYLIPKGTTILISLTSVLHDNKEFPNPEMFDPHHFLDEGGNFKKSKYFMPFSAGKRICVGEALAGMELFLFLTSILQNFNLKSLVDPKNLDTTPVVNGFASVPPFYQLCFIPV

activity, negative = inhibition, inactive:
Cc1ccc(S(=O)(=O)N[C@H]2COC(=O)CC=C[C@@H](C)[C@H]3C=C[C@H](O)[C@@H](COC(=O)CC=C[C@H]2C)O3)cc1 -13.5% [at 11.4 µM] and 14.3% [at 11.4 µM]
COc1ccc(Br)c2c1C[C@H](C(=O)O)CC2 -27.4% [at 11.4 µM]
CN(C)CCCN=c1c2ccccc2n(C)c2[nH]c(=O)n(C)c(=O)c12 -3.97% [at 11.4 µM]
CC(C)(C)NC[C@@H](O)c1ccc(O)c(CO)n1 6.16% [at 11.4 µM]
CCc1cc2c(nc1CC)CCN(CC/C(C)=N/OC[C@@H](C)[C@H](OCc1ccccc1)C(C)C)C2 -5.74% [at 11.4 µM]
CCN(CC)CCN1c2ccccc2Sc2ccc3ccccc3c21 0.978% [at 11.4 µM]
O=C(O)[C@H]1[C@H](C(=O)O)[C@H](C(=O)O)C[C@@H]1C(=O)O 7.74% [at 11.4 µM]
O=C(O)c1cc(-c2ccc(-c3ccccc3)cc2)nc2cc3ccccc3cc12 -27% [at 11.4 µM]
CN(C)C(=O)c1ccc(-c2cc(NCc3ccccc3)ncn2)cc1 6.12% [at 2.29 µM]
CCCNC(=O)OC[C@@H]1O[C@H](CCO/N=C(\C)CCN2CCCc3nc(C)c(C)cc32)C=C[C@@H]1Oc1ccc(OC)cc1 -26.6% [at 11.4 µM]
O=C(O)/C=C\C(=O)N1Cc2cc3ccccc3nc2C1 10.3% [at 11.4 µM]
N#CC1(Nc2ccc(-c3ccc(NC4(C#N)CCCC4)cc3)cc2)CCCC1 -5.08% [at 11.4 µM]

AC50, active:
Cc1ccc(NC(=S)Nc2nc(CC(=O)Nc3ccccc3)cs2)cc1 2.82 µM
Cc1ccc(C(=O)NNC(=O)CSc2nnc3c(n2)[nH]c2ccc(F)cc23)cc1 5.62 µM
O=C(c1nn(Cc2ccccc2)c(=O)c2ccccc12)N1CCN(C/C=C/c2ccccc2)CC1 3.98 µM
c1ccc(CSCCc2ccncc2)cc1 0.316 µM
COc1cc(OC)cc(C(=O)NC(=S)NCCc2ccccc2)c1 2.82 µM
O=C(NC1CCCCC1)c1sc(=S)n2c1[nH]c(=O)c1ccccc12 0.2 µM
CC[C@H](c1ccc(O)cc1)[C@@H](CC)c1ccc(O)cc1 5.01 µM
CCC(C)OC(=O)C1=C(C)NC(=O)CC1c1ccccc1OC (configuration not stated) 7.08 µM
O=C(Nc1nnc(SCc2ccc(Cl)cc2)s1)c1ccco1 0.562 µM
O=C(c1cccc(F)c1)N1CCC2(CCCN(c3ncccn3)C2)CC1 15.8 µM
CCOC(=O)c1cccc(NC(=O)COc2ccc([N+](=O)[O-])cc2)c1 14.1 µM
Cc1cc(C)n(C(=O)c2cc3c(s2)CCCC3)n1 11.2 µM
CC#CCCCC(=O)Nc1cc(OC)nc(OC)n1 11.2 µM
COc1ccc(-c2cn3c(C)c(C(=O)NCCN4CCOCC4)sc3n2)cc1 7.94 µM
CC12CC(NC(=O)N1c1cccc(C(=O)NCc3ccccc3)c1)c1ccccc1O2 (configuration not stated) 3.98 µM
CCNc1ncc2nc(C)c(=O)n(Cc3cccc(OC)c3)c2n1 15.8 µM
CN=C1S/C(=C\c2ccc(Sc3ccc(Cl)cc3)o2)C(=O)N1C 1.26 µM
Cc1cccc(NC(=O)CSc2nc(-c3ccccc3)c(C#N)c(=O)[nH]2)c1C 0.355 µM
CCCC[C@@H]1C[C@H]1C(NC(=O)c1cccs1)c1ccc(C(F)(F)F)cc1 (some centres not stated) 1.58 µM
CCCCCCCCSc1nnc(CSc2nc3nc(C)cc(C)n3n2)o1 17.8 µM
CCN(c1ccccc1)S(=O)(=O)c1ccc(NC(=S)NC(=O)c2ccc(Br)o2)cc1 1.58 µM
O=C(c1ccncc1)N1CCC2(CCCN(C(c3ccccc3)c3ccccc3)C2)CC1 5.01 µM
OC(Cc1nc2ccccc2[nH]1)c1ccccc1Cl (configuration not stated) 14.1 µM
Cc1nn(C)c(C(=O)NNC(=S)Nc2ccc(Cl)cc2)c1[N+](=O)[O-] 6.31 µM

AC50, inactive:
O=C(CN1C(=O)NC2(CCCC2)C1=O)NCCC1=CCCCC1
CN1CCN(c2ncc3nc(-c4ccc(Cl)cc4)c(=O)n(C4CC4)c3n2)CC1
C/C(=N\O)c1ccc2[nH]ccc2c1
Cn1cccc1C(=O)N1CCC2(CC1)CN(Cc1ccc(C#N)cc1)C2
Cc1nc(NC(=O)c2ccccc2)sc1-c1csc(Nc2ccc(Cl)cc2Cl)n1
N[C@H](Cn1ccc(=O)n(Cc2ccccc2C(=O)O)c1=O)C(=O)O
COc1ncc2nc(-c3cccs3)c(=O)n(CCC#N)c2n1
CCCN1C[C@H](CSC)C[C@H]2c3cccc4[nH]cc(c34)C[C@@H]21
Cc1ccc(S(=O)(=O)NCCSc2nnnn2C)cc1
Cn1c(C(F)(F)F)nc2c(=O)oc3ccccc3c21
COc1ccc(S(=O)(=O)N2CCC(NC(=O)Nc3ccc(C)cc3)CC2)cc1
COc1ccc(-c2cc(C(=O)O)c3c(C)nn(-c4ccccn4)c3n2)cc1
Cc1cccc(C)c1OC[C@H](C)N
COc1ccc(CC(=O)O/N=C(\N)Cc2ccc(OC)cc2)cc1
O=C(Nc1cccc(F)c1)N1CCC2(CC1)CCN(C(=O)c1cnccn1)CC2
CC1(C)C2([N+](=O)[O-])CN3CC1([N+](=O)[O-])CN(C2)C3c1ccccc1 (configuration not stated)
Cc1ccc(CNC(=O)Cn2c(=O)oc3ccccc32)o1
COCC(=O)N1CCC2(CCCN(c3ncccn3)C2)CC1
Cc1noc(C)c1COc1ccc(C(=O)NCC2CCCO2)cc1 (configuration not stated)
CC1CC(C)CN(C(=O)CSc2nnc(CSc3ncccn3)n2C)C1 (configuration not stated)
Cn1c(=O)cc(OCCCC(=O)Nc2cccnc2)c2ccccc21
COC(=O)[C@H](N)Cc1ccc(Cl)cc1
COc1ccc(NC(=O)N2CCCC3(CCN(C(=O)c4cc(C(F)(F)F)cc(C(F)(F)F)c4)CC3)C2)cc1
FC(F)(F)c1cc(CN2CCC3(CCNCC3)CC2)cc(C(F)(F)F)c1
COc1ccc2nccc(C(=O)O)c2c1
CN1CCN(c2ncc3nc(-c4ccc(Cl)cc4)c(=O)n(Cc4ccc(F)cc4)c3n2)CC1
